Measurements reported in the supplement of paper PMC10849652.
Of roughly 7,900 targets only a part is listed; those with a hit were picked by preference. About 0.6% of all pairs of compound and target were hits.

How the values were obtained:
Test in all cases: log2 fold change, soluble protein after heating vs DMSO (PISA); higher = thermal stabilisation; K562 cells, 10 uM, 30 min; active = over 0.2 and 3.5 SD of the protein, either way, in both replicates (recomputed)
[1] = compound: C/C(=N\NC(=O)C1=CC(=CC=C1)S(=O)(=O)N2CCOCC2)/C3=C(C=CC(=C3)Cl)O
Outline: (§1)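 K562 cells at 2×10^6 cells/mL were exposed to 10 μM compound for 30 min, then aliquots were heated for 3 min across 48°C-58°C, pooled, and extracted in PBS containing 0.5% NP-40 at 4°C. The supernatant after 21,000xg for 90 min was taken as soluble protein and measured by TMTpro 16plex LC-MS/MS with channel sums equalised. Thermal stability is reported relative to control samples, with values from duplicates. Fold changes are given on a log2 scale.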

[2] = compound: C1=CC(=C(C=C1Cl)C2=NC3=NC=CN=C3C(=N2)NC4=CC=NC=C4)F
Outline: as §1

[3] = compound: C1=CC2=C(C=CC(=C2)/C=C\3/C(=O)NC(=NCC4=CC=CS4)S3)N=C1
Outline: as §1

[4] = compound: C1=CC2=NC=CN=C2C=C1/C=C/3\C(=O)NC(=O)S3
Outline: as §1

[5] = compound: C1=CC=C(C=C1)C2=NC(=C(N2)C3=CC=NC=C3)C4=CC(=C(C=C4)Cl)O
Outline: as §1

[6] = compound: C1=CC=C2C(=C1)C3=NNC4=CC=CC(=C43)C2=O
Outline: as §1

[7] = compound: C1CCN(C1)C(=O)NC2=CC=CC(=C2)NC3=NC=C(C(=N3)NCCC4=CN=CN4)Br
Outline: as §1

[8] = compound: C1CN(CCC1(CC2=CC=C(C=C2)Cl)N)C3=NC=NC4=C3C=CN4
Outline: as §1

IRAK-1-4 Inhibitor I = compound: C1COCCN1CCN2C3=CC=CC=C3N=C2NC(=O)C4=CC(=CC=C4)[N+](=O)[O-] [IRAK-1-4 Inhibitor I]
Outline: as §1

ibrutinib = compound: C=CC(=O)N1CCC[C@@H](n2nc(-c3ccc(Oc4ccccc4)cc3)c3c(N)ncnc32)C1 [ibrutinib]
Outline: as §1

[9] = compound: CC(=O)c1cnc2ccc(-c3cc(Cl)c(O)c(Cl)c3)nc2c1N[C@H]1CC[C@H](CN(C)C)CC1
Outline: as §1

ralimetinib = compound: CC(C)(C)Cn1c(N)nc2ccc(-c3[nH]c(C(C)(C)C)nc3-c3ccc(F)cc3)nc21 [ralimetinib]
Outline: as §1

[10] = compound: CC(C)(O)CC(=O)NCCn1ccc2ncnc(Nc3ccc(Oc4cccc(C(F)(F)F)c4)c(Cl)c3)c21
Outline: as §1

[11] = compound: CC(C)C[C@@H](C=O)NC(=O)[C@H](CC(C)C)NC(=O)[C@H](CC(C)C)NC(=O)OCc1ccccc1
Outline: as §1

pinometostat = compound: CC(C)N(C[C@H]1O[C@@H](n2cnc3c(N)ncnc32)[C@H](O)[C@@H]1O)[C@H]1C[C@@H](CCc2nc3cc(C(C)(C)C)ccc3[nH]2)C1 [pinometostat]
Outline: as §1

[12] = compound: CC1=C(C(CC(=O)N1)C2=CC=C(C=C2)C(F)(F)F)C(=O)NC3=C(C=C4C(=C3)C=NN4)F
Outline: as §1

[13] = compound: CC1=C(C2=C(C=C1)C(=O)C3=CC=CC=C3N2CCCN)C
Outline: as §1

erlotinib = compound: C#Cc1cccc(Nc2ncnc3cc(OCCOC)c(OCCOC)cc23)c1 [erlotinib]
Outline: as §1

[14] = compound: C1=CC(=CC=C1C2=NC3=C(N2)C=C(C=C3)C(=O)N)OC4=CC=C(C=C4)Cl
Outline: as §1

[15] = compound: CC(C)C1=C2N=C(C=C(N2N=C1)NCC3=CC=CC=C3)NCCCCCCN
Outline: as §1

Measured: log2 fold change

FAM118A (UniProt Q9NWS6)
Sequence of UniProt Q9NWS6 (Q9NWS6 whole entry, looked up): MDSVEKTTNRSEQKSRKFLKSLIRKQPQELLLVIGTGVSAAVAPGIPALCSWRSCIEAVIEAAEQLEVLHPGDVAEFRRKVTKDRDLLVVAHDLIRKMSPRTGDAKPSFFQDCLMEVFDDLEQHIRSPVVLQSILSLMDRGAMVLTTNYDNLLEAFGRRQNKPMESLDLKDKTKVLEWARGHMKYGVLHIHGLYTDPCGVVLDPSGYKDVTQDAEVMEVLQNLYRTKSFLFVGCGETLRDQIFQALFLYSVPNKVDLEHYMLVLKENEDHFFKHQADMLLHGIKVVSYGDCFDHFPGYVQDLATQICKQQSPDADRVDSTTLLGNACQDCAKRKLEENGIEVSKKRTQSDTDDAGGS
inactive: [1] 0.005 | [2] 0.098 | [3] 0.083 | [4] 0.089 | [5] -0.365 | [6] 0.212 | [7] 0.084 | [8] 0.078 | IRAK-1-4 Inhibitor I -0.009 | ibrutinib 0.045 | [9] -0.212 | ralimetinib -0.21 | [10] -0.207 | [11] -0.125 | pinometostat -0.054 | [12] -0.006 | [13] 0.014

DNAH10 (UniProt Q8IVF4)
inactive: erlotinib 0.325 | [2] 0.251 | [14] -0.187 | [4] -0.054 | [7] -0.052 | [8] 0.137 | IRAK-1-4 Inhibitor I 0.004 | ibrutinib 0.018 | [10] -0.127 | [15] 0.162 | pinometostat -0.106 | [12] -0.154 | [13] -0.022

FADS1 (UniProt F5GYH4)
inactive: [4] 0.155 | [7] 0.057 | [8] 0.002 | IRAK-1-4 Inhibitor I 0.02 | ibrutinib -0.093 | pinometostat 0.075 | [13] -0.097

ENTR1 (UniProt Q96C92)
Sequence of UniProt Q96C92 (Q96C92 whole entry, looked up): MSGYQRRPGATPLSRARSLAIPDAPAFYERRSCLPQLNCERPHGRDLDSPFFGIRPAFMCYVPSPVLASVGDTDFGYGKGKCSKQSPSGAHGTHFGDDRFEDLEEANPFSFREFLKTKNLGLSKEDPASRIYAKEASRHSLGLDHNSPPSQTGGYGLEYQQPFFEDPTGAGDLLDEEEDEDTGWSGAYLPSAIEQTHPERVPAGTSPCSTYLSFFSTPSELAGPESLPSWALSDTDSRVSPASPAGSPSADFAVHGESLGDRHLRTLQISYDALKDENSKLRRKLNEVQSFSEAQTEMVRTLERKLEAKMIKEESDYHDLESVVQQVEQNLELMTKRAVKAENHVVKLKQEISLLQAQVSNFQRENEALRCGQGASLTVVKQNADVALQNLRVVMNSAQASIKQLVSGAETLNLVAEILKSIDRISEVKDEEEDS
inactive: erlotinib -0.015 | [14] 0.043 | [15] -0.156

DHPS (UniProt M0R1T2)
inactive: [4] 0.099 | ibrutinib 0.124

EPHB4 (UniProt P54760)
Sequence of UniProt P54760 (P54760 whole entry, looked up): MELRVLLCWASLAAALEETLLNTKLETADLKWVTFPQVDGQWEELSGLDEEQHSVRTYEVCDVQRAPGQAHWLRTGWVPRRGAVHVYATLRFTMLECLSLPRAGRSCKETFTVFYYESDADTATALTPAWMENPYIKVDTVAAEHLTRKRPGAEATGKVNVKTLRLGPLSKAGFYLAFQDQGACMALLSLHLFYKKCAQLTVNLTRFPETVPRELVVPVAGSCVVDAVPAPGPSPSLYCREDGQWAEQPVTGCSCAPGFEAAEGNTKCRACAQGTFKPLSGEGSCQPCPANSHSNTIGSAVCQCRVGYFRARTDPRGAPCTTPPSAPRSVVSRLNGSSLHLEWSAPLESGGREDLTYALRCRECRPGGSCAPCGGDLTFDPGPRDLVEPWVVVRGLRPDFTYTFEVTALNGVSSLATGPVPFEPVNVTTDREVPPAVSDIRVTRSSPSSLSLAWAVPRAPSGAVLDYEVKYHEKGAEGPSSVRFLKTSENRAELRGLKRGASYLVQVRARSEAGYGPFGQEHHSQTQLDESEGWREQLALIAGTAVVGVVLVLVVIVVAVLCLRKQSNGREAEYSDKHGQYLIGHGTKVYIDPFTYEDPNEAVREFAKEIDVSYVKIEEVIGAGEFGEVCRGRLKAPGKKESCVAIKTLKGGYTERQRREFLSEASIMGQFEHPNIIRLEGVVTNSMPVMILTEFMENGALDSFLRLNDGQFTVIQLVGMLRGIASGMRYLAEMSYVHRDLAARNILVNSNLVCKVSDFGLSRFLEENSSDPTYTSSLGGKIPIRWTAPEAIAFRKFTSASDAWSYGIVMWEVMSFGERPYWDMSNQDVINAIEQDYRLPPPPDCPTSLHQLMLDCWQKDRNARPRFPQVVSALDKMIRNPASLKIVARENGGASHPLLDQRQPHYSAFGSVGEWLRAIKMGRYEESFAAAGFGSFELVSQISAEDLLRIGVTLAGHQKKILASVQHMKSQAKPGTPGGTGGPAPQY
inactive: [5] -0.151 | ralimetinib 0.131 | [11] 0.241

DERPC (UniProt P0CG12)
inactive: erlotinib 0.197 | [14] -0.346 | [4] 0.078 | [5] -0.034 | IRAK-1-4 Inhibitor I -0.077 | ibrutinib 0.004 | ralimetinib 0.017 | [15] -0.003 | [11] -0.029 | pinometostat 0.161 | [12] 0.066

DCP2 (UniProt Q8IU60)
inactive: [1] 0.176 | [2] -0.117 | [3] -0.118 | [5] 0.021 | [6] -0.073 | [7] -0.134 | [8] -0.064 | IRAK-1-4 Inhibitor I -0.372 | [9] -0.265 | ralimetinib 0.105 | [10] 0.147 | [11] 0.185 | pinometostat 0.038 | [13] -0.111

EIF4G1 (UniProt Q04637)
inactive: [1] 0.171 | [3] 0.018 | [6] -0.356 | [7] -0.301 | [8] -0.425 | [9] -0.334 | [13] 0.067

EID1 (UniProt Q9Y6B2)
Sequence of UniProt Q9Y6B2 (Q9Y6B2 whole entry, looked up): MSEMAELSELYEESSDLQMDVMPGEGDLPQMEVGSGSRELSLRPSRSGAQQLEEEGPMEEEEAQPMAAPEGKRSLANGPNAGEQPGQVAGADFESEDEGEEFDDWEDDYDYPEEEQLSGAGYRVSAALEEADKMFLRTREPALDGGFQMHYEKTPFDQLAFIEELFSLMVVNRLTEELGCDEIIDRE
inactive: erlotinib -0.17 | [2] -0.425 | [14] 0.137 | [7] 0.092 | [8] 0.029 | [10] 0.002 | [15] 0.05 | [12] 0.05 | [13] -0.281

DNAJC24 (UniProt Q6P3W2)
Sequence of UniProt Q6P3W2 (Q6P3W2 whole entry, looked up): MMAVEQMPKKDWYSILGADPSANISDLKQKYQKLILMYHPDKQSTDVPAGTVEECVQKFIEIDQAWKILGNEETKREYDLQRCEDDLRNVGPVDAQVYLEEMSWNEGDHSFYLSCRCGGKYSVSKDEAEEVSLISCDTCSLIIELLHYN
inactive: erlotinib -0.114 | [2] 0.123 | [14] 0.062 | [4] -0.053 | [5] -0.084 | [7] -0.047 | [8] -0.158 | IRAK-1-4 Inhibitor I -0.035 | ibrutinib 0.011 | ralimetinib 0.058 | [10] 0.026 | [15] -0.037 | [11] 0.058 | pinometostat -0.019 | [12] 0.062 | [13] -0.023

ENTPD7 (UniProt Q9NQZ7)
Sequence of UniProt Q9NQZ7 (Q9NQZ7 whole entry, looked up): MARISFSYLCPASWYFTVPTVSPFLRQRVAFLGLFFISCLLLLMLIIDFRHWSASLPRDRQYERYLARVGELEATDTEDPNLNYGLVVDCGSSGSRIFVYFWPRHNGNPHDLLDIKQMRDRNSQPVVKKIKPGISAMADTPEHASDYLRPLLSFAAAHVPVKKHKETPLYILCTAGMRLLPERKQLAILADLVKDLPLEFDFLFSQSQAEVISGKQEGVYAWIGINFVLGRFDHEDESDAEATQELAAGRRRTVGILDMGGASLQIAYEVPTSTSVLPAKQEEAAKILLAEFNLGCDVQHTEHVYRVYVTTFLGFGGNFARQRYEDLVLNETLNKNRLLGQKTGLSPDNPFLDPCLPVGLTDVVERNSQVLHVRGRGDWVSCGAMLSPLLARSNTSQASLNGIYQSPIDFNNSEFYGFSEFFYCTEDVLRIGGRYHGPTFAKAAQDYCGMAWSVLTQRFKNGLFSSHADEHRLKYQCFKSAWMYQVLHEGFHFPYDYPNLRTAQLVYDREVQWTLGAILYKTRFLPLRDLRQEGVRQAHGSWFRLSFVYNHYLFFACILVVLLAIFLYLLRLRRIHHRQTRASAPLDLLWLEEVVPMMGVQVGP
inactive: erlotinib 0.096 | [2] -0.028 | [14] -0.181 | [4] 0.063 | [7] -0.042 | [8] 0.037 | IRAK-1-4 Inhibitor I -0.146 | ibrutinib -0.013 | [10] 0.181 | [15] -0.043 | pinometostat -0.009 | [12] -0.022 | [13] -0.016

DOLPP1 (UniProt Q86YN1)
Sequence of UniProt Q86YN1 (Q86YN1 whole entry, looked up): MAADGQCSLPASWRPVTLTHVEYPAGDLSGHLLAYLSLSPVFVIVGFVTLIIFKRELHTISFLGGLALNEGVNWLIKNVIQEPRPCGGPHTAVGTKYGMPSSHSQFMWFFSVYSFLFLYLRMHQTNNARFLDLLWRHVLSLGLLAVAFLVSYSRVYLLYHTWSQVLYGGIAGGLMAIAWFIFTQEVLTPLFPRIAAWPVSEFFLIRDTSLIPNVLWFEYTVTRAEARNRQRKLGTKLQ
inactive: erlotinib 0.049 | [1] 0.039 | [14] 0.009 | [3] -0.165 | [4] 0.074 | [5] 0.17 | [6] 0.011 | [7] -0.088 | [8] 0.001 | IRAK-1-4 Inhibitor I 0.008 | ibrutinib -0.017 | [9] -0.19 | ralimetinib -0.128 | [15] -0.045 | [11] -0.154 | pinometostat -0.056 | [12] 0.016 | [13] 0.036

DENND1A isoform 6 (UniProt Q8TEH3)
inactive: [4] -0.328 | [7] -0.315 | [8] -0.034 | IRAK-1-4 Inhibitor I 0.121 | ibrutinib -0.003 | pinometostat -0.356 | [13] 0.113

DDX46, A0A0C4DG89
inactive: [2] 0.174 | [10] -0.123 | [12] -0.005

FAM135A (UniProt Q9P2D6)
Sequence of UniProt Q9P2D6 (Q9P2D6 whole entry, looked up): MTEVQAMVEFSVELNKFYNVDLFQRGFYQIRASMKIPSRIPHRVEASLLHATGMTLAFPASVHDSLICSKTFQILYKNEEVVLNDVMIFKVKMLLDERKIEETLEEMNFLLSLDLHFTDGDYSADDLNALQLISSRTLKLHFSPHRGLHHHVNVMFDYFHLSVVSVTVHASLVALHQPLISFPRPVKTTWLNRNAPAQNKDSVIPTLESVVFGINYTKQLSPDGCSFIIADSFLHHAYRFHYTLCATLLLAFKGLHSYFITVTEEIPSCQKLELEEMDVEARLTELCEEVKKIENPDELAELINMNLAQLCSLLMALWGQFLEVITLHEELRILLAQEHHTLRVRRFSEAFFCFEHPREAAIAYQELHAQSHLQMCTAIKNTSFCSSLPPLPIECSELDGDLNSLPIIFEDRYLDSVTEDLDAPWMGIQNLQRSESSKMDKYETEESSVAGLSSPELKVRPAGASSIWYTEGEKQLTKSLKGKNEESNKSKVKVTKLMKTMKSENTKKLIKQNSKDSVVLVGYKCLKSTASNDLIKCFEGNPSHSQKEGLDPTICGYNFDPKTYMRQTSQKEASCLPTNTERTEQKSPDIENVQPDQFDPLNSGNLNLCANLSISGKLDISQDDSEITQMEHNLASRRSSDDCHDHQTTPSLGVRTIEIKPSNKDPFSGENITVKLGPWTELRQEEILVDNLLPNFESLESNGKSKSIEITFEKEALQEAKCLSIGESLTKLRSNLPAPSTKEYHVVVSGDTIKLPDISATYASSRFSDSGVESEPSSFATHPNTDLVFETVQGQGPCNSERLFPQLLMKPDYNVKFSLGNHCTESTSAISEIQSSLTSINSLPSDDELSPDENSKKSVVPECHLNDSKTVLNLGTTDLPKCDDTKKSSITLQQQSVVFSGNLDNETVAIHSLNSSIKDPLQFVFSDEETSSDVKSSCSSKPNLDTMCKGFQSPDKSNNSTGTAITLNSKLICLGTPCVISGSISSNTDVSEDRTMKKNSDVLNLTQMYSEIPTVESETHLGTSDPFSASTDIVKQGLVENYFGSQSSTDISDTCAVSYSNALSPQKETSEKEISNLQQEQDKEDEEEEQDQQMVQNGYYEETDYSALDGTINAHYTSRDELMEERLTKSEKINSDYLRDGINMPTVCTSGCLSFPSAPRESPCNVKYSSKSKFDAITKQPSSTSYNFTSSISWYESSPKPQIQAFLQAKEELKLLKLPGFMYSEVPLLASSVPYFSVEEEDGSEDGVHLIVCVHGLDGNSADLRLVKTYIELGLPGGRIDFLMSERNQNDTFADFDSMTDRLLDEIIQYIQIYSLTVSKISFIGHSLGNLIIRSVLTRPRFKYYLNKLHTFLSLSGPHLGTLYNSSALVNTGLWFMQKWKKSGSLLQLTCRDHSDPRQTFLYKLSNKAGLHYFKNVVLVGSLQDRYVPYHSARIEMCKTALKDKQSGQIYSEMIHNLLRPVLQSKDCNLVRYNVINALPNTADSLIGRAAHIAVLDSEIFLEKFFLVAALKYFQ
inactive: erlotinib 0.033 | [2] 0.07 | [14] -0.116 | [10] 0.009 | [15] 0.051 | [12] -0.002

F2RL3 (UniProt Q96RI0)
Sequence of UniProt Q96RI0 (Q96RI0 whole entry, looked up): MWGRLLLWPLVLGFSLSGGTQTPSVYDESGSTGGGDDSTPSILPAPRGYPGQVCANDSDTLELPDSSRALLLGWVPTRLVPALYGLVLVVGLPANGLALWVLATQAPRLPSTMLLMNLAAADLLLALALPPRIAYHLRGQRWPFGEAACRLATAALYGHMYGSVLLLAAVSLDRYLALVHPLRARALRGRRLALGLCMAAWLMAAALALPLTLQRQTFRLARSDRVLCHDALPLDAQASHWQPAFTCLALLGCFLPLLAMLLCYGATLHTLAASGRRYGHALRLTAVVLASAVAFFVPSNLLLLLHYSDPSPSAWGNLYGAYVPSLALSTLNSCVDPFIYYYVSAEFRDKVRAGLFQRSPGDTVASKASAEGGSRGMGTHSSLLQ
inactive: erlotinib -0.056 | [1] 0.026 | [14] -0.083 | [3] 0.039 | [5] -0.052 | [6] -0.12 | [7] -0.161 | [8] 0.065 | [9] 0.02 | ralimetinib -0.084 | [15] 0.081 | [11] 0.021 | [13] 0.1
